For seven sequences, binding signal results are on record in PMC7862700, “An all-to-all approach to the identification of sequence-specific readers for epigenetic DNA modifications on cytosine”.

Common to all, as to assay: DAPPL (digital affinity profiling via proximity ligation, sequencing); 10 mM Tris-HCl pH 7.5, 50 mM NaCl, 1 mM DTT, 4% glycerol, room temperature, 30 min; GST-TFs on glutathione beads, 16-mer random dsDNA library, 0.1% formaldehyde crosslink after washing; high values mean tight binding
Holding throughout (details): protein: recombinant; tags: N-terminal GST; dsDNA, one strand shown

For one test, the target named is T1, ERF (Homo sapiens, UniProt P50548 1-548).
T1 sequence: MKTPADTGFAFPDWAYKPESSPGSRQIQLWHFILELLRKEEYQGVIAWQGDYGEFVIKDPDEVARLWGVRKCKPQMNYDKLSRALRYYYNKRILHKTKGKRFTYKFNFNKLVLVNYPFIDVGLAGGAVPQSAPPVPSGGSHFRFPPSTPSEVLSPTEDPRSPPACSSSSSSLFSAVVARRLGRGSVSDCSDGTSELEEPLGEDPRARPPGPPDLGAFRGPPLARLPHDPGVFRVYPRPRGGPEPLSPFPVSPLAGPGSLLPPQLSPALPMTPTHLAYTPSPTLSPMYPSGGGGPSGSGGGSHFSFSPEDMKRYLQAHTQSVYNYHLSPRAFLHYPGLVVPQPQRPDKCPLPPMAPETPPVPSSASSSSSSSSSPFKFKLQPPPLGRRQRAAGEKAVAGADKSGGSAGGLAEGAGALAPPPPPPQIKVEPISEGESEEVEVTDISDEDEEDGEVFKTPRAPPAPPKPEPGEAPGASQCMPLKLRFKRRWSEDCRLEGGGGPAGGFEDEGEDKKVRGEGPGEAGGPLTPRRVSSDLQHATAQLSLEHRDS
Summed up:
(§1)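 Binding signal is defined as a hexamer's read frequency for one factor over its frequency for the tag-only sample. To obtain reads, GST-fused human transcription factors were expressed in yeast, captured on glutathione beads, barcoded with DNA and pooled with that sample. Pools met 200 nmole of a 16-mer random double-stranded DNA library in Tris/NaCl/DTT/glycerol buffer for 30 min at room temperature before washing, 0.1% formaldehyde crosslinking, proximity ligation (BsaI/T4 ligase, 1 h, 37 °C), PCR and Illumina NextSeq500 sequencing.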

The next test addresses T2, ETV3L (Homo sapiens, UniProt Q6ZN32 1-361).
T2 sequence: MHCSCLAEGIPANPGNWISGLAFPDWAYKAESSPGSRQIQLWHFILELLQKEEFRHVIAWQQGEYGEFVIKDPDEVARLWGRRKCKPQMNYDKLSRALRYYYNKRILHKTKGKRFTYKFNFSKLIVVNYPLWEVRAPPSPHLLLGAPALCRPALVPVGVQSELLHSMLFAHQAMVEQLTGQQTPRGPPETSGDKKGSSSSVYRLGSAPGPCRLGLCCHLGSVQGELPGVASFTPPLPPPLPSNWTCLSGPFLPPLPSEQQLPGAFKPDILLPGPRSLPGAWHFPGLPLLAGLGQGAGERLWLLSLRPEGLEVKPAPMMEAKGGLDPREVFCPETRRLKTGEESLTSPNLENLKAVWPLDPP
Summed up: as §1

The next test addresses T3, ETS2 (Homo sapiens, UniProt P15036 1-469).
T3 sequence: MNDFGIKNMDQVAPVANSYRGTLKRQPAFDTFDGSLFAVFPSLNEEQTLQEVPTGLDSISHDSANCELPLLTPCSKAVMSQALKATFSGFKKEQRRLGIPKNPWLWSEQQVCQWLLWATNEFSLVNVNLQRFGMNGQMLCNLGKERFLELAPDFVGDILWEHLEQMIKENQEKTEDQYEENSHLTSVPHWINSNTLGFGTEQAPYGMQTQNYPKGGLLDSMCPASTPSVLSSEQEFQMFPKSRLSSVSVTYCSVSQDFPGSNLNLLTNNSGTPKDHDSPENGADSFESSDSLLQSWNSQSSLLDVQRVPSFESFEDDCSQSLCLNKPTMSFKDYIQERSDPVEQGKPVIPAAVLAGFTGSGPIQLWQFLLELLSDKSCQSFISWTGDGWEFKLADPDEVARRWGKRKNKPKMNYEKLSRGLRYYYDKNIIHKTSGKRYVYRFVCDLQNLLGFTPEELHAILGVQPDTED
In outline: as §1

The target in the next test is T4, SPDEF (Homo sapiens, UniProt O95238 1-335).
T4 sequence: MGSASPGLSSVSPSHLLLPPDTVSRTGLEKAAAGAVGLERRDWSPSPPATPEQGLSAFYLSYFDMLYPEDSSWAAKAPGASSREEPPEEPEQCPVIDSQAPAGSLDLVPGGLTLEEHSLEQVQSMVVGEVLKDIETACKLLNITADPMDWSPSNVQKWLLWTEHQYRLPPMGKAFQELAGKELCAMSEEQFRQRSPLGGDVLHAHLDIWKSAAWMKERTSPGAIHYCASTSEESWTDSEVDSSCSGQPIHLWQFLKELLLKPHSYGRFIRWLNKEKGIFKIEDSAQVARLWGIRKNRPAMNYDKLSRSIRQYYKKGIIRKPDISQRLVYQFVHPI
Summed up: as §1

A further test has as its target T5, ETV7 (Homo sapiens, UniProt Q9Y603 1-341).
T5 sequence: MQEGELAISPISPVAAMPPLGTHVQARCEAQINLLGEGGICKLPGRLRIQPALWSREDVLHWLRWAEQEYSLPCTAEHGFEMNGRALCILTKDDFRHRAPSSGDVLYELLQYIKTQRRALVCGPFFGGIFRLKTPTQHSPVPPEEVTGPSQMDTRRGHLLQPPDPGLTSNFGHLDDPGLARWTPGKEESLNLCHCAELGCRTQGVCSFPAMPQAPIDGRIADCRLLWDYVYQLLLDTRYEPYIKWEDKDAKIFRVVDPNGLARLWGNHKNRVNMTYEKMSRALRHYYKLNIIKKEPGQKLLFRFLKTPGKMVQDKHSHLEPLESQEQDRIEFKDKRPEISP
In outline: as §1

In the next test the target is T6, ELF5 (Homo sapiens, UniProt Q9UKW6-2 1-255).
T6 sequence: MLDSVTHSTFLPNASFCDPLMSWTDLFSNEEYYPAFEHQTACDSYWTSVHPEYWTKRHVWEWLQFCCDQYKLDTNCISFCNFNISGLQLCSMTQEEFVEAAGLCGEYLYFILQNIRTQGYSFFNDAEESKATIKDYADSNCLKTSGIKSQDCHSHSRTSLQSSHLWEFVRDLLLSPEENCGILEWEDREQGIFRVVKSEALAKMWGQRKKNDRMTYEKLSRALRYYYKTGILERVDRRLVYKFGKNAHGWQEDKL
Summed up: as §1

The next test has as its target T7, ETV3 (Homo sapiens, UniProt P41162-2 1-143).
T7 sequence: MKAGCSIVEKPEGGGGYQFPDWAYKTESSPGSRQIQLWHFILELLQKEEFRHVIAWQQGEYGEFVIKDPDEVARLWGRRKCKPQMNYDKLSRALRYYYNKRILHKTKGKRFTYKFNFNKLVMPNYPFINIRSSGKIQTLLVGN
Summed up:
as §1

The target of another test is ETV6 (Homo sapiens, UniProt P41212 1-452). Summed up: as §1
Chain of ETV6 (P41212 whole entry): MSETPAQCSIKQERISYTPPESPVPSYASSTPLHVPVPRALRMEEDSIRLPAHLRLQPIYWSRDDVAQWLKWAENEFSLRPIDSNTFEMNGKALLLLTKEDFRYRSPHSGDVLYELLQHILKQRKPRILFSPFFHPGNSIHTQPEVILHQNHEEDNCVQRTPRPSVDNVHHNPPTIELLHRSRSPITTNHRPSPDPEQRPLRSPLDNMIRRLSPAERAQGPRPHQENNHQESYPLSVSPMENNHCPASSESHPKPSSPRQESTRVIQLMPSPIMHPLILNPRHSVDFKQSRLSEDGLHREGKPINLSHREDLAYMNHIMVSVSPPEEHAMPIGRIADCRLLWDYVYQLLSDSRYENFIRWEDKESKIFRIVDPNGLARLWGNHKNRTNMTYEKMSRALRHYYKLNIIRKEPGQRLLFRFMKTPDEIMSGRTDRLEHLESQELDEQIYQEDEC

AAATGC: the binding signal with ERF is 1.27 fold enrichment (6-mer frequency, TF over GST control); with ETV3L, 1.26 fold enrichment (6-mer frequency, TF over GST control); with ETS2, 1.25 fold enrichment (6-mer frequency, TF over GST control); in the test with SPDEF, 1.3 fold enrichment (6-mer frequency, TF over GST control); in the test with ETV7, 1.34 fold enrichment (6-mer frequency, TF over GST control); with ELF5, 1.33 fold enrichment (6-mer frequency, TF over GST control). The binding signal in the test with ETV3 was 1.18 fold enrichment (6-mer frequency, TF over GST control); in the test with ETV6, 1.35 fold enrichment (6-mer frequency, TF over GST control).

As for ATTCTT, the binding signal in the test with ERF is 1.3 fold enrichment (6-mer frequency, TF over GST control); in the test with ETV3L it was 1.46 fold enrichment (6-mer frequency, TF over GST control); with ETS2, 1.41 fold enrichment (6-mer frequency, TF over GST control); in the test with SPDEF, 1.34 fold enrichment (6-mer frequency, TF over GST control); with ETV7 it was 1.54 fold enrichment (6-mer frequency, TF over GST control); with ELF5, 1.4 fold enrichment (6-mer frequency, TF over GST control). Also, the binding signal is 1.48 fold enrichment (6-mer frequency, TF over GST control) with ETV3 and 1.46 fold enrichment (6-mer frequency, TF over GST control) with ETV6.

Turning to TTGATT, the binding signal with ERF is 1.31 fold enrichment (6-mer frequency, TF over GST control); in the test with ETV3L, 1.25 fold enrichment (6-mer frequency, TF over GST control); with ETS2, 1.22 fold enrichment (6-mer frequency, TF over GST control); with SPDEF it was 1.15 fold enrichment (6-mer frequency, TF over GST control); in the test with ETV7, 1.28 fold enrichment (6-mer frequency, TF over GST control); with ELF5 it was 1.16 fold enrichment (6-mer frequency, TF over GST control). For the same sequence, the binding signal is 1.3 fold enrichment (6-mer frequency, TF over GST control) with ETV3 and 1.18 fold enrichment (6-mer frequency, TF over GST control) with ETV6.

As for AAGGAA, the binding signal in the test with ERF is 1.23 fold enrichment (6-mer frequency, TF over GST control); in the test with ETV3L, 1.3 fold enrichment (6-mer frequency, TF over GST control); with ETS2, 1.34 fold enrichment (6-mer frequency, TF over GST control); with SPDEF, 1.22 fold enrichment (6-mer frequency, TF over GST control); with ETV7 it was 1.28 fold enrichment (6-mer frequency, TF over GST control); with ELF5 it was 2.15 fold enrichment (6-mer frequency, TF over GST control). The binding signal with ETV3 was 1.37 fold enrichment (6-mer frequency, TF over GST control); with ETV6 it was 1.41 fold enrichment (6-mer frequency, TF over GST control).

Turning to GCGTTC, the binding signal was 1.11 fold enrichment (6-mer frequency, TF over GST control) in the test with ERF; 1.15 fold enrichment (6-mer frequency, TF over GST control) with ETV3L; 1.21 fold enrichment (6-mer frequency, TF over GST control) with ETS2; 1.02 fold enrichment (6-mer frequency, TF over GST control) with SPDEF; 1.23 fold enrichment (6-mer frequency, TF over GST control) in the test with ETV7; 1.03 fold enrichment (6-mer frequency, TF over GST control) with ELF5. The binding signal with ETV3 was 1.11 fold enrichment (6-mer frequency, TF over GST control); with ETV6, 1.12 fold enrichment (6-mer frequency, TF over GST control).

Take GAAGTT: the binding signal in the test with ERF is 1.47 fold enrichment (6-mer frequency, TF over GST control); in the test with ETV3L, 1.64 fold enrichment (6-mer frequency, TF over GST control); with ETS2, 1.71 fold enrichment (6-mer frequency, TF over GST control); in the test with SPDEF, 1.56 fold enrichment (6-mer frequency, TF over GST control); with ETV7 it was 1.65 fold enrichment (6-mer frequency, TF over GST control); with ELF5, 2 fold enrichment (6-mer frequency, TF over GST control). In addition, the binding signal in the test with ETV3 was 1.7 fold enrichment (6-mer frequency, TF over GST control); with ETV6 it was 1.93 fold enrichment (6-mer frequency, TF over GST control).

For the sequence CAACAT, the binding signal with ERF was 1.23 fold enrichment (6-mer frequency, TF over GST control); in the test with ETV3L, 1.2 fold enrichment (6-mer frequency, TF over GST control); with ETS2, 1.17 fold enrichment (6-mer frequency, TF over GST control); in the test with SPDEF, 1.17 fold enrichment (6-mer frequency, TF over GST control); with ETV7, 1.08 fold enrichment (6-mer frequency, TF over GST control); with ELF5, 1.16 fold enrichment (6-mer frequency, TF over GST control). Besides, the binding signal with ETV3 is 1.22 fold enrichment (6-mer frequency, TF over GST control); in the test with ETV6, 1.09 fold enrichment (6-mer frequency, TF over GST control).
